Compound activity (PubChem BioAssay)
Compounds with a hit are over-represented: about 4.8% of the library has one in this group of screens.
hgDAF12 agonist: H. glycines DAF-12 receptor agonists, primary screen, cell-based, luminescence, HEK293, GAL4 fusion, UAS-luciferase; Nuclear hormone receptor DAF-12 (Heterodera glycines), GAL4 fusion; HEK293 GAL4-hgDAF12 UAS-luciferase reporter, agonist luminescence; normalized to butyrate control; activation, % at 6.8 µM; 1.8% of 370,000 active;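 active means activation above a cutoff set at the mean of all screened compounds plus 3 SD, cut at about 10% in these data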
hcDAF12 agonist: H. contortus DAF-12 nuclear receptor activators, primary screen, cell-based, luminescence, HEK293, lit1-tk-luc reporter | HEK293 hcDAF-12 lit1-tk-luc reporter; 0% DMSO, 100% Δ7-dafachronic acid | activation, % at 6.8 µM | 1.4% of 370,000 active | AID 652067, 2013;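 active means activation above the mean of all tested compounds plus 3 SD, cut at about 5.5% in these data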
SMARCA2 activ: SMARCA2 (BRM) function activators, primary screen, cell-based, luminescence, high throughput; MG213 cells, MMTV-luciferase reporter, dexamethasone, overnight; activation, % at 9.1 µM; 1% of 370,000 active; AID 652017, 2013; in the data active means activation above about 7.8%
ssDAF-12 act: S. stercoralis DAF-12 nuclear receptor activators, primary screen, cell-based, luminescence, HEK293, GRIP1 co-expression, lit1-tk-luc | Nuclear hormone receptor DAF-12 (Strongyloides stercoralis) | HEK293 ssDAF-12/GRIP1 lit1-tk-luc reporter; % of 3 µM dafachronic acid response | activation, % at 6.8 µM | 1% of 370,000 active | AID 652126, 2013;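 active means activation above the mean over all tested compounds plus 3 SD, cut at about 0.9% in these data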
DAX1 inh-1: DAX1 (NR0B1) inhibitors, primary screen, cell-based, HEK293, Gal4-DAX1, luciferase luminescence. 0.99% of 340,000 active. Nuclear receptor subfamily 0 group B member 1 (Homo sapiens), P51843. HEK293 Gal4-DAX1 luciferase reporter. inhibition, % at 6.75 µM;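 active means inhibition above the mean over all tested compounds plus 3 SD, cut at about 4.2% in these data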;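 further: inhibition shows as a rise in luminescence from relieved DAX1 repression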
Target sequence (P51843 207-470 limits assumed): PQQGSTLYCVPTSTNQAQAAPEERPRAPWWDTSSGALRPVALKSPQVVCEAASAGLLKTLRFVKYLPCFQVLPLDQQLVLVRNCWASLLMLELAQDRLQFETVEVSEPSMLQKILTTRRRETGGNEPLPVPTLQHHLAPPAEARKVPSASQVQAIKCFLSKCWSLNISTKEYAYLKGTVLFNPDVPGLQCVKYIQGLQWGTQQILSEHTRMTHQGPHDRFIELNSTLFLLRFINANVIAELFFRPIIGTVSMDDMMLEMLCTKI
DAX1 inh-2: DAX1 (NR0B1) inhibitors on StAR promoter, primary screen, cell-based, luminescence, SF-1 (NR5A1), full-length DAX-1. HEK293T StAR-luciferase reporter, SF-1/DAX-1 repression relief. inhibition, % at 6.8 µM. 1.1% of 370,000 active. AID 652010, 2013;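 active means inhibition above the mean over all tested compounds plus 3 SD, cut at about 3.6% in these data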;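 further: higher inhibition means more luminescence from relief of DAX-1 repression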
A number is an active result; n = inactive; x = no result shown.

SMILES	hgDAF12 agonist	hcDAF12 agonist	SMARCA2 activ	ssDAF-12 act	DAX1 inh-1	DAX1 inh-2
CN(C)c1ccc(-c2ccccc2)nn1	n	n	n	n	n	3.8
Clc1cccc(Cc2c(C3CCCCC3)nc3ccc(Cl)cn23)c1	n	n	n	n	x	n
COc1ccccc1N(C)S(=O)(=O)c1ccc(C(=O)O)cc1	n	n	n	n	n	n
Cc1cc(C)n(-c2cc(N3CCN(S(=O)(=O)c4ccc(C)c(C)c4)CC3)ccc2[N+](=O)[O-])n1	n	n	n	n	5.4	n
CC(=O)Nc1cc2c(cc1Cl)-c1ccccc1C2O (centres undefined)	n	5.9	n	n	n	n
CCCN1CCC(NC(=S)Nc2ccc([N+](=O)[O-])cc2)CC1	n	n	n	n	n	n
COc1cccc(OCc2cc(C(=O)N(C)C3CCOCC3)no2)c1	n	n	n	n	n	n
Clc1cccc(Cc2c(C3CCCCC3)nc3c4ccccc4ccn23)c1	n	6.3	n	n	x	3.8
Cc1cc(Br)ccc1OCC(=O)N1CCCCCC1	n	n	n	n	n	n
Nc1ccc(S(=O)(=O)N2CCCC2)cc1	n	n	n	n	6.0	n
Cc1csc(C)[n+]1CC(=O)c1ccccc1	n	n	n	n	n	n
Cc1ccccc1-c1nnc(SCc2ccccc2F)o1	12.6	6.4	n	n	4.3	3.9
Cn1nc(-c2ccc(Cl)cc2)c2cc(C(=O)N3CCN(c4ccccc4)CC3)sc21	n	5.7	n	n	n	n
O=S(=O)(c1ccccc1)N1N=C(c2ccc(Br)cc2)CC1c1ccco1 (centres undefined)	n	n	n	n	n	n
Cc1c(C(=O)Nc2cccc(S(=O)(=O)N3CCOCC3)c2)oc2ccc(Br)cc12	n	n	n	n	n	n
Cc1nn(C)c(Oc2ccccc2)c1CCNC(=O)CC(C)C	n	n	n	n	n	n
Nc1ccc(N=Nc2ccccc2O)c(N)c1	n	n	n	1.6	x	n
CN(C)C(=O)C1=NOC2(C1)C(=O)Nc1ccccc12 (centres undefined)	n	n	n	n	x	n
CCCCCNC(=O)C(=O)C1C(=O)Nc2ccccc21 (centres undefined)	n	n	n	n	n	n
CC(=O)Oc1ccc(-c2csc(Nc3cccc(C)n3)n2)cc1	n	n	n	2.4	5.5	n
CCc1cccc(NC(=O)C(NC(=O)C2CCCCC2)C(C)C)c1 (centres undefined)	n	n	n	n	n	n
O=[N+]([O-])c1ccc(NCc2ccc(Cl)cc2)nc1	n	n	n	n	n	n
Cc1c(S(=O)(=O)N2CCC(C)CC2)c(=O)n(C)c(=O)n1C	n	n	n	n	n	n
O=C1C(=Cc2cccc(F)c2)Cc2ccccc21	13	n	n	n	x	n
CCOC(=O)N1CCN(C(c2ccnc3ccccc23)c2nnnn2-c2ccc3c(c2)OCCO3)CC1 (centres undefined)	n	n	n	n	x	n
SMILES	hgDAF12 agonist	hcDAF12 agonist	SMARCA2 activ	ssDAF-12 act	DAX1 inh-1	DAX1 inh-2
Cc1cc(C(=O)N/N=C(\CCC(=O)O)c2cccs2)c2ccccc2n1	n	n	n	n	n	n
O=C(Nc1nnc(-c2ccc(Cl)cc2)o1)C1CCCCC1	n	n	n	n	n	n
CCSc1ccc2nnc(-c3cccc(F)c3)n2n1	n	n	n	n	n	n
O=C(CSc1nc2ccccc2s1)NC(=O)NCc1ccco1	n	n	n	1.4	n	n
N#Cc1cc(Nc2c(N)nc[nH]c2=O)c([N+](=O)[O-])cc1C#N	n	6.0	n	n	n	n
Cc1ccc(Cn2cc(CN3CC(N4CCN(CCO)CC4)CS3(=O)=O)nn2)cc1 (centres undefined)	n	n	n	n	x	4.2
Cc1[nH]n(-c2ccccc2)c(=O)c1/C=N/N(C)c1ccccc1	n	n	n	1.8	n	n
Cc1cc(C)c(C)c(S(=O)(=O)NNC(=O)c2cccc(S(=O)(=O)N3CCOCC3)c2)c1C	n	n	n	n	n	n
O=c1nc(Nc2ccccc2)oc2ccccc12	n	n	n	n	5.8	n
CCOC(=O)c1cc(-c2ccc([N+](=O)[O-])cc2)nc2c1c(=O)[nH]c(=O)n2Cc1ccccc1	n	n	n	n	n	n
CCOc1ccc2oc(C(=O)Nc3ccc4c(c3)OCO4)c(C)c2c1	11	n	n	n	n	n
CC(=O)c1c(C)[nH]c(C(=O)OCC(=O)Nc2ccc(C)cc2[N+](=O)[O-])c1C	n	n	n	n	n	n
CC1(C(=O)NS(=O)(=O)Cc2ccccc2C(F)(F)F)CCN1C(=O)Cc1ccccc1 (centres undefined)	n	n	n	n	x	n
CC(C)(C)c1ccc(C(=O)O/N=C(\N)Cc2cccs2)cc1	n	n	n	n	n	n
COC(=O)C1=C(C)N=c2s/c(=C/c3ccoc3)c(=O)n2C1c1ccccc1 (centres undefined)	x	x	x	x	n	x
CCN(CC)c1ccc(C(=S)NCc2ccccc2)cc1	n	n	n	n	7.3	n
CNc1c(NS(=O)(=O)c2cc(Cl)ccc2OC)c(=O)oc2ccccc12	n	n	n	n	n	n
C=C1c2ccccc2O[C@H](C(=O)OCC)[C@@H]1C1CCCCC1	n	n	n	n	n	4.1
NC(=O)c1ccc(Cn2c(C(=O)c3ccc(Cl)cc3)c3ccccc3[n+]2[O-])cc1	n	5.7	n	n	n	n
COc1ccc(-c2nc(SC)n(S(=O)(=O)c3ccccc3)n2)cc1	n	n	n	1.0	n	n
CCOC(=O)C(=O)Cc1nc(OCc2ccccc2)cc(OCc2ccccc2)n1	n	n	n	n	n	n
COc1ccccc1-c1c(NC(=O)C(C)C)n(C)c2ccccc2c1=O	n	n	n	n	n	n
Brc1ccc(OCc2nc3ccccc3[nH]2)cc1	12	6.0	n	n	n	n
c1ccc(Nc2nc(N3CCCCC3)nc(N3CCCCC3)n2)cc1	n	n	n	n	n	n
Nc1ncccc1OCc1ccc(Br)cc1	11	n	n	n	n	n
CCc1nn(CC(=O)N2CCC(C(N)=O)CC2)c(=O)c2cc3occc3n12	n	n	n	n	n	n
CNC(=O)c1cc2c(cn1)[nH]c1ccccc12	n	n	n	n	n	3.7
